According to PubChem BioAssay (NCI):
The panel holds about 83,000 compounds, 20% with a hit somewhere; the sample as a whole holds those more often.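 Interpretation: 100, growth as untreated; towards 0, rising growth inhibition; 0, no net growth; 0 to -100, cell death. Compounds scoring below 10 were considered active.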 Activity calls are given as the source filed them.

Columns and labels:
Test in all cases: NCI-60 one-dose screen, 48 h (100 = growth as untreated, 0 = no growth, -100 = all killed)
Details in all cases: 10 µM unless noted
NCI-H23 lung = test system: NCI-H23 lung
NCI-H226 lung = test system: NCI-H226 lung
NCI-H322M lung = test system: NCI-H322M lung
HOP-62 NSCLC = test system: HOP-62 NSCLC
NCI-H460 lung = test system: NCI-H460 lung
HOP-92 NSCLC = test system: HOP-92 NSCLC
NCI-H522 lung = test system: NCI-H522 lung
A549/ATCC NSCLC = test system: A549/ATCC NSCLC
786-0 renal = test system: 786-0 renal
COLO 205 colon = test system: COLO 205 colon

Measured: growth

FC(F)(F)c1cc(Br)cc(-c2cc(-c3ccc4c(c3)OCCO4)[nH]n2)c1
inactive: NCI-H23 lung 40.1% | NCI-H226 lung 53.8% | NCI-H322M lung 45.4% | HOP-62 NSCLC 52.2% | HOP-92 NSCLC 32% | NCI-H522 lung 20.5% | A549/ATCC NSCLC 22.1% | 786-0 renal 28.3%
active: NCI-H460 lung 5.69% | COLO 205 colon -12.9%

COc1ccc(-c2cc(-c3ccc(N(C)C)cc3)n3c(n2)nc2ccccc23)cc1
active: HOP-92 NSCLC -5.95%
inactive: NCI-H23 lung 68% | NCI-H226 lung 60.8% | NCI-H322M lung 82.2% | HOP-62 NSCLC 77.9% | NCI-H460 lung 53.3% | NCI-H522 lung 17.7% | A549/ATCC NSCLC 38.6% | 786-0 renal 42.8% | COLO 205 colon 59.4%

O=S(=O)(NCCCNc1nccc(-c2[nH]c(-c3ccccc3)nc2-c2ccc(F)c(O)c2)n1)c1cccc(F)c1
inactive: NCI-H23 lung 90.4% | NCI-H226 lung 96.7% | NCI-H322M lung 103% | HOP-62 NSCLC 116% | NCI-H460 lung 78% | HOP-92 NSCLC 94.6% | NCI-H522 lung 87.5% | A549/ATCC NSCLC 92.4% | 786-0 renal 101% | COLO 205 colon 96.3%

COc1ccccc1/C=C1\Oc2ccc(O)c(O)c2C1=O
inactive: NCI-H23 lung 93.2% | NCI-H226 lung 110% | NCI-H322M lung 102% | HOP-62 NSCLC 99.9% | NCI-H460 lung 101% | HOP-92 NSCLC 103% | NCI-H522 lung 89.1% | A549/ATCC NSCLC 101% | 786-0 renal 94.1% | COLO 205 colon 116%

COC(=O)CCSC1=C(C)C(=O)c2ccccc2C1=O
inactive: NCI-H23 lung 71.3% | NCI-H226 lung 86.7% | NCI-H322M lung 99% | HOP-62 NSCLC 107% | NCI-H460 lung 101% | HOP-92 NSCLC 88.6% | NCI-H522 lung 62.4% | A549/ATCC NSCLC 106% | 786-0 renal 103% | COLO 205 colon 120%

CCCc1cc2cc(-n3nc(CC)c4c3CC(C)(C)CC4=O)cc(NC3CCC(O)CC3)c2c(=O)[nH]1 (stereo not given)
active: NCI-H460 lung -12.1% | HOP-92 NSCLC -1.33% | 786-0 renal -12.4% | COLO 205 colon 8.47%
inactive: NCI-H23 lung 18.3% | NCI-H226 lung 13.9% | NCI-H322M lung 35.1% | HOP-62 NSCLC 15.4% | NCI-H522 lung 17.7% | A549/ATCC NSCLC 25%

Cc1[nH]c(C(=O)Nc2ccccc2OCc2cccc(C(=O)NCCN)c2)cc1Cl
inactive: NCI-H23 lung 102% | NCI-H226 lung 101% | NCI-H322M lung 92.9% | HOP-62 NSCLC 103% | NCI-H460 lung 100% | HOP-92 NSCLC 84.5% | NCI-H522 lung 95% | A549/ATCC NSCLC 95.2% | 786-0 renal 81% | COLO 205 colon 102%

Clc1ccc2[nH]cc(-c3nn4cc(-c5cccnc5)nc4s3)c2c1
inactive: NCI-H23 lung 92.8% | NCI-H226 lung 96.5% | NCI-H322M lung 98% | HOP-62 NSCLC 82.2% | NCI-H460 lung 99.9% | HOP-92 NSCLC 83.6% | NCI-H522 lung 97.1% | A549/ATCC NSCLC 99.4% | 786-0 renal 113% | COLO 205 colon 88.9%

COc1ccc(/C=N/NC(=O)c2c(N)nn(C)c2Nc2ccccc2)cc1Oc1ccccc1
inactive: NCI-H23 lung 90.4% | NCI-H226 lung 91.9% | NCI-H322M lung 89.4% | HOP-62 NSCLC 96.5% | NCI-H460 lung 102% | HOP-92 NSCLC 51.3% | NCI-H522 lung 93.8% | A549/ATCC NSCLC 89.1% | 786-0 renal 101% | COLO 205 colon 117%

CC(C)(C)Nc1nc2c(OCCc3ccccc3)cccn2c1-c1cccc(Oc2ccccc2)c1
inactive: NCI-H23 lung 11.1% | NCI-H226 lung 15.2% | NCI-H322M lung 15.8% | HOP-62 NSCLC 11.1% | A549/ATCC NSCLC 16.3%
active: NCI-H460 lung 8.14% | HOP-92 NSCLC -12.8% | NCI-H522 lung -26.1% | 786-0 renal 8.48% | COLO 205 colon -93.8%

CCn1c2ccc(/C=N/N(C)S(=O)(=O)CCN(C)C)cc2c2cc(/C=N/N(C)S(=O)(=O)CCN(C)C)ccc21
inactive: NCI-H23 lung 43.4% | NCI-H226 lung 40.8% | NCI-H322M lung 80.8% | HOP-62 NSCLC 101% | NCI-H460 lung 73.5% | HOP-92 NSCLC 42.4% | NCI-H522 lung 36% | A549/ATCC NSCLC 84.5% | 786-0 renal 50.3% | COLO 205 colon 92.8%

CCOC(=O)c1c(NC(=O)c2ccc(C(F)(F)F)cc2)sc2c(CN3CCN(C)CC3)c(O)ccc12
inactive: NCI-H23 lung 56.4% | NCI-H322M lung 10.2% | HOP-92 NSCLC 24.2%
active: NCI-H226 lung -6.63% | HOP-62 NSCLC -78.6% | NCI-H460 lung -70.7% | NCI-H522 lung -21.3% | A549/ATCC NSCLC -74.8% | 786-0 renal -93.6% | COLO 205 colon -67.5%

NC1=NC2(CCCC2)N(c2ccc(S(=O)(=O)Nc3nccs3)cc2)C(N)=N1
inactive: NCI-H23 lung 101% | NCI-H226 lung 100% | NCI-H322M lung 103% | HOP-62 NSCLC 110% | NCI-H460 lung 102% | HOP-92 NSCLC 113% | NCI-H522 lung 102% | A549/ATCC NSCLC 104% | 786-0 renal 105% | COLO 205 colon 113%

N#Cc1nc(-c2ccc(Cl)cc2)oc1N1CCC(S(=O)(=O)N2CCOCC2)CC1
inactive: NCI-H23 lung 96.5% | NCI-H226 lung 94.6% | NCI-H322M lung 92.2% | HOP-62 NSCLC 94.6% | NCI-H460 lung 103% | HOP-92 NSCLC 100% | NCI-H522 lung 87.2% | A549/ATCC NSCLC 99.9% | 786-0 renal 93.5% | COLO 205 colon 116%

C=C(C=O)[C@@H]1CC[C@]2(C(=O)O)CC[C@]3(C)C(CC[C@@H]4[C@@](C)(CCC#N)[C@H](C(=C)C=O)CC[C@]43C)[C@@H]12 (stereo not given in full)
active: NCI-H226 lung -16.4%
inactive: NCI-H23 lung 17.6% | NCI-H322M lung 98.6% | HOP-62 NSCLC 115% | NCI-H460 lung 96.7% | HOP-92 NSCLC 13.6% | NCI-H522 lung 81.4% | A549/ATCC NSCLC 82.7% | 786-0 renal 59.7% | COLO 205 colon 108%

O=C(CSc1nc2ccccc2c(=O)n1-c1ccc(Cl)cc1)N/N=C/c1ccc(Oc2ccc(Cl)cc2)cc1
active: NCI-H23 lung 3.12% | NCI-H460 lung -34.5% | HOP-92 NSCLC 2.59% | 786-0 renal -4.71%
inactive: NCI-H226 lung 75.6% | NCI-H322M lung 89.8% | HOP-62 NSCLC 32.6% | NCI-H522 lung 20.7% | A549/ATCC NSCLC 16.5% | COLO 205 colon 14.6%

CN1CCN(c2ccc(Nc3nc(NCCCNS(=O)(=O)c4ccc(F)cc4)c4sccc4n3)cc2)CC1
active: 786-0 renal 3.97%
inactive: NCI-H23 lung 87% | NCI-H226 lung 99.4% | NCI-H322M lung 87.6% | HOP-62 NSCLC 91.5% | NCI-H460 lung 72% | HOP-92 NSCLC 37.8% | NCI-H522 lung 71% | A549/ATCC NSCLC 77.9% | COLO 205 colon 50.5%

CCCCSC1=C(Cl)CN(c2ccc(Cl)cc2)C1=O
inactive: NCI-H23 lung 102% | NCI-H226 lung 96.1% | NCI-H322M lung 107% | HOP-62 NSCLC 106% | NCI-H460 lung 93.4% | HOP-92 NSCLC 96.6% | A549/ATCC NSCLC 102% | 786-0 renal 99.2% | COLO 205 colon 125%
active: NCI-H522 lung -4.15%

N#Cc1c(-c2ccc(F)cc2)cc(-c2c[nH]c3ccccc23)nc1-c1c[nH]c2ccccc12
inactive: NCI-H23 lung 100% | NCI-H226 lung 94% | NCI-H322M lung 106% | HOP-62 NSCLC 101% | NCI-H460 lung 104% | HOP-92 NSCLC 93.4% | NCI-H522 lung 97% | A549/ATCC NSCLC 101% | 786-0 renal 99.5% | COLO 205 colon 113%

O=C(CSc1nc2ccccc2c(=O)n1-c1ccccc1)N/N=C/c1ccc(Oc2ccc(Cl)cc2)cc1
inactive: NCI-H23 lung 39.1% | NCI-H226 lung 72.1% | NCI-H322M lung 84.5% | HOP-62 NSCLC 59.1% | NCI-H460 lung 32.1% | HOP-92 NSCLC 66.7% | NCI-H522 lung 49.6% | A549/ATCC NSCLC 41.7% | 786-0 renal 53.2% | COLO 205 colon 49.2%

CC(C)(C)c1cc(NC(=O)Nc2ccc(-c3cn4c5c(sc4n3)CCc3c[nH]cc3-5)cc2)no1
inactive: NCI-H23 lung 13.9% | NCI-H226 lung 33.9% | NCI-H322M lung 47.6% | HOP-92 NSCLC 23.5% | NCI-H522 lung 32.4% | A549/ATCC NSCLC 28.7%
active: HOP-62 NSCLC -28.1% | NCI-H460 lung 4.38% | 786-0 renal -29.4% | COLO 205 colon -17.2%

CC(=O)OC[C@]12CC[C@@H](C(=O)/C=C/c3cccnc3)[C@@H]1[C@H]1CC[C@@H]3[C@@]4(C)CC[C@H](OC(C)=O)C(C)(C)[C@@H]4CC[C@@]3(C)[C@]1(C)CC2
inactive: NCI-H322M lung 53.5% | HOP-62 NSCLC 28.1% | A549/ATCC NSCLC 23.1% | 786-0 renal 27.2%
active: NCI-H23 lung 1.02% | NCI-H226 lung -70.5% | NCI-H460 lung 7.8% | HOP-92 NSCLC -29.1% | NCI-H522 lung -20.3% | COLO 205 colon -18.6%

Cc1ccccc1NC(=O)Nc1nc2ccc([N+](=O)[O-])cc2s1
inactive: NCI-H226 lung 15.4% | 786-0 renal 13.1% | COLO 205 colon 10.9%
active: NCI-H23 lung 5.79% | NCI-H322M lung 9.34% | HOP-62 NSCLC 2.78% | NCI-H460 lung 5.87% | HOP-92 NSCLC -24.6% | NCI-H522 lung -10.9% | A549/ATCC NSCLC 9.2%

CCN(CC)S(=O)(=O)c1ccc(-c2nc(C(Cl)Cl)nc3cc(-c4ccc(F)cc4)nn23)cc1
active: HOP-92 NSCLC -3.41% | COLO 205 colon 8.9%
inactive: NCI-H23 lung 21.7% | NCI-H226 lung 77.3% | NCI-H322M lung 41.4% | HOP-62 NSCLC 10.3% | NCI-H460 lung 10.2% | NCI-H522 lung 79.3% | A549/ATCC NSCLC 17.8% | 786-0 renal 76.5%

O=C(N/N=C/c1cc2ccccc2nc1Cl)c1cc(-c2nc3ccccc3[nH]2)nc2ccccc12
inactive: NCI-H23 lung 96.2% | NCI-H226 lung 100% | NCI-H322M lung 99.9% | HOP-62 NSCLC 97.9% | NCI-H460 lung 104% | HOP-92 NSCLC 72.4% | NCI-H522 lung 83.6% | A549/ATCC NSCLC 95.1% | 786-0 renal 85.3% | COLO 205 colon 98.3%

O=C(/C=C/C=C/c1csc(Br)n1)NO
inactive: NCI-H23 lung 103% | NCI-H226 lung 103% | NCI-H322M lung 99.4% | HOP-62 NSCLC 112% | NCI-H460 lung 92.2% | HOP-92 NSCLC 129% | NCI-H522 lung 79.1% | A549/ATCC NSCLC 93.5% | 786-0 renal 101% | COLO 205 colon 110%
